In PubChem BioAssay (Tox21):
“And” between values parts separate entries of the source, which are not always exact repeats. Equal values may be shown once. Records with an inconclusive call do not appear. Entries that show only a call come without a potency. More than one record can exist for a structure, and the calls need not agree. The source made the active and inactive calls. Unless noted, calls follow the shape of the dose curve; as a rule, active = well fitted curve in the direction sought with a large enough effect in the repeat runs; inconclusive = weak or mixed curves; inactive = no such curve, though single readings can be large; an effect the other way counts as inactive or inconclusive.

Assays:
[1] = qHTS assay for small molecule agonists of the p53 signaling pathway (AID 651631; calls by dose curve; also: nearly all actives have a fitted effect of over 15% in size; also: potency is read from the fitted curve at half-maximal effect)
Summary of the method: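 HCT-116 cells carrying a stable p53 response element–beta-lactamase reporter were plated, rested 5 h at 37 °C, then exposed to compound in DMSO for 16 h at 37 °C; reporter activity was read as FRET substrate fluorescence after 2 h at room temperature.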

[2] = qHTS assay for small molecules that induce genotoxicity in human embryonic kidney cells expressing luciferase-tagged ATAD5 (AID 651632); also: nearly all actives have a fitted effect of over 15% in size; also: potency is read from the fitted curve at half-maximal effect
Summary of the method: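 HEK293T cells carrying a luciferase reporter tagged to ATAD5 were exposed to compound or DMSO vehicle for 16 hr at 37C, 5% CO2. Amplite was added, and after 30 min at room temperature luciferase activity was read as a marker of ATAD5 induction.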

[3] = qHTS assay for small molecule agonists of the p53 signaling pathway - cell viability (AID 651633; calls by dose curve; also: nearly all actives have a fitted effect of over 30% in size; also: potency is read from the fitted curve at half-maximal effect)
Summary of the method: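 p53RE-bla cells, seeded at 4,000 per well and rested 5 h at 37 C/5% CO2, received compounds in DMSO for 16 h at 37 C. CellTiter-Glo was then added, and luminescence was read after 30 min at room temperature to gauge cytotoxicity.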

[4] = qHTS assay for small molecules that induce genotoxicity in human embryonic kidney cells expressing luciferase-tagged ATAD5 - cell viability (AID 651634; calls by dose curve; also: nearly all actives have a fitted effect of over 25% in size; also: potency is read from the fitted curve at half-maximal effect)
Summary of the method: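 HEK293T cells expressing luciferase-tagged ATAD5 were exposed to compound or DMSO for 15.5 hr at 37C, 5% CO2. Viability was then read as live-cell protease activity by CellTiter-Fluor fluorescence after 30 min at 37C.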

[5] = qHTS assay for small molecule disruptors of the mitochondrial membrane potential - cell viability (AID 720634; calls by dose curve; also: nearly all actives have a fitted effect of over 20% in size; also: potency is read from the fitted curve at half-maximal effect)
Summary of the method: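 HepG2 cells seeded overnight at 37 C, then exposed to compound or DMSO for 1 hr at 37 C, 5% CO2. m-MPI dye added, then CellTiter-Glo for 30 min at room temperature; viability read as ATP luminescence.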

[6] = qHTS assay to test for compound auto fluorescence at 590 nm (red) in HepG2 cells (AID 720674)
Summary of the method: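 Rose Bengal sodium served as the red fluorophore standard. HepG2 monolayers (overnight attachment, MEM with 10% FBS) were exposed to test compounds for 1 hr at 37 C and read at Ex 540/Em 590 nm.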

[7] = qHTS assay to test for compound auto fluorescence at 535 nm (green) in HepG2 cells (AID 720675)
[8] = qHTS assay to test for compound auto fluorescence at 590 nm (red) in HEK293 cells (AID 720679)
Summary of the method: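 Red autofluorescence, HEK293 cells: 2,000 cells/well; attach 4-5 hr 37C; add 23 nL cpd or DMSO; incubate o/n 37C 5% CO2; read Ex540/Em590; Rose Bengal sodium reference.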

[9] = qHTS assay for small molecule disruptors of the mitochondrial membrane potential (AID 720635); also: potency is read from the fitted curve at half-maximal effect
Summary of the method: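 HepG2 cells (2,000/well) attached overnight at 37C, then took compound for 1 hr at 37C, 5% CO2. Mito-MPS dye was added for 30 min; fluorescence was read at 490/535 nm (monomers) and 540/590 nm (aggregates).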

[10] = qHTS assay to test for compound auto fluorescence at 460 nm (blue) in HEK293 cells (AID 720678); also: potency is read from the fitted curve at half-maximal effect
Summary of the method: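 Intrinsic compound fluorescence is recorded in live HEK293 cultures after overnight incubation at 37C, 5% CO2, using excitation 405 nm and emission 460 nm. Values are referenced to triamterene.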
Tags tell the direction and shape of the fitted curve or compound fluorescence and quenching.

SMILES	Potency [1]	Potency [2]	Potency [3]	Potency [4]	Potency [5]	Potency [6]	Potency [7]	Potency [8]	Potency [9]	Potency [10]	fluorescence, relative to Rose Bengal [6]	fluorescence, % of fluorescein control [7]	fluorescence, % of triamterene [10]	fluorescence, % of fluorescent control [8]
CC(=O)OCC(C)OC(C)=O (stereo not drawn)	inactive	inactive	inactive	inactive	inactive	inactive	inactive	inactive	–	–	–	–	–	–
O=c1c(-c2ccccc2)c1-c1ccccc1	18.8 µM (active)	inactive	13.3 µM (active)	–	inactive	inactive	inactive	inactive	23.7 µM (active)	inactive	–	–	–	–
N=C1N=C(N)c2ccccc21	24.3 µM (active)	21.7 µM (active)	21.7 µM (active)	–	inactive	inactive	inactive	–	–	inactive	–	–	–	–
CCCCCCCCn1sc(Cl)c(Cl)c1=O	17.2 µM (active)	inactive	30.6 µM (active)	19.3 µM (active)	27.3 µM (active)	inactive	inactive	–	–	inactive	–	–	–	–
N=C1C=CC(=C(c2ccc(N)cc2)c2ccc(N)cc2)C=C1	68.6 µM (active)	inactive	–	24.3 µM (active)	–	inactive	inactive	inactive	0.0611 µM (active)	inactive	–	–	–	–
CN(C)c1ccc(C2(c3ccc(N(C)C)cc3)OC(=O)c3cc(N(C)C)ccc32)cc1	60.9 µM (active)	inactive	inactive	inactive	–	inactive	inactive	inactive	21.6 µM (active)	–	–	–	–	–
ON=C1CCCC1	inactive	inactive	inactive	inactive	inactive	inactive	inactive	inactive	inactive	inactive	–	–	–	–
Clc1ccc2nsnc2c1NC1=NCCN1	inactive	inactive	inactive	inactive	inactive	inactive	inactive	inactive	inactive	inactive	–	–	–	–
O=C1c2ccccc2Cc2ccccc21	inactive	inactive	inactive	inactive	inactive	inactive	inactive	–	12.3 µM (active)	inactive	–	–	–	–
Cc1nc(-c2ccc3c(c2)CCN(CCC2CCC(NC(=O)/C=C/c4ccc(F)cc4)CC2)CC3)no1 (stereo not drawn)	27.4 µM (active)	19.4 µM (active)	inactive	–	inactive	inactive	inactive	inactive	inactive	inactive	–	–	–	–
N=C1N=C(N)c2cc3ccccc3cc21	9.69 µM (active)	19.3 µM (active)	12.2 µM (active)	inactive	inactive	inactive	inactive	inactive	3.06 µM (active)	35.5 µM [fluorescent] (active)	–	–	–	–
CC(=O)N1CCN(c2ccc(OC[C@H]3CO[C@](Cn4ccnc4)(c4ccc(Cl)cc4Cl)O3)cc2)CC1	inactive	inactive	inactive and 61.1 µM (active)	–	inactive	inactive	inactive	inactive	4.86 µM (active)	inactive	–	–	–	–
CC(=O)S[C@@H]1CC2=CC(=O)CC[C@]2(C)[C@H]2CC[C@@]3(C)[C@@H](CC[C@@]34CCC(=O)O4)[C@H]12	17.2 µM (active)	inactive	inactive	inactive	inactive	inactive	inactive	inactive	–	inactive	–	–	–	–
CS(=O)(=O)CCNCc1ccc(-c2ccc3ncnc(Nc4ccc(OCc5cccc(F)c5)c(Cl)c4)c3c2)o1	inactive	inactive	inactive	inactive	inactive	inactive	inactive	inactive	inactive	inactive	–	–	–	–
CSc1cnc(C)cn1	inactive	inactive	inactive	–	inactive	inactive	inactive	inactive	inactive	inactive	–	–	–	–
CSc1ccc(C(=O)c2[nH]c(=O)[nH]c2C)cc1	inactive	inactive	inactive	inactive	inactive	inactive	inactive	inactive	inactive	inactive	–	–	–	–
N/C(=N\N=C\c1ccc(Cl)cc1)N/N=C/c1ccc(Cl)cc1	26.6 µM (active)	inactive	26.6 µM (active)	inactive	inactive	inactive	inactive	inactive	–	inactive	–	–	–	–
Cc1cc2c(cc1C(F)(F)F)N(C(=O)Nc1ccc(Oc3cccnc3C)nc1)CC2	inactive	inactive	inactive	–	–	inactive	inactive	inactive	12.4 µM (active)	–	–	–	–	–
CC(C)(C)C(=O)OCOC(=O)[C@@H]1N2C(=O)[C@@H](NC(=O)[C@H](N)c3ccccc3)[C@H]2SC1(C)C	inactive	inactive	inactive	inactive	inactive	–	–	–	inactive	–	0.612% [at 18.6 µM] (inactive)	-0.113% [at 18.6 µM] (inactive)	0.0033% [at 18.6 µM] (inactive)	0.201% [at 18.6 µM] (inactive)
CCCCCCCCCCCC[N+](C)(C)CCCCCCCCCCCC	–	inactive	54.5 µM (active)	68.6 µM (active)	30.6 µM (active)	inactive	inactive	inactive	19.3 µM (active)	inactive	–	–	–	–
